Source: PubChem (several laboratories)
ADAM10 inh: human ADAM10 inhibitors, primary screen, biochemical, QFRET, HTS. Disintegrin and metalloproteinase domain-containing protein 10 (Homo sapiens), O14672. recombinant ADAM10, EDANS/DABCYL FRET peptide cleavage, 3 h. inhibition, % at 7 µM. hit rate 0.62% among 370,000;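 active means inhibition above a per-campaign cutoff equal to the mean of compounds falling between control-based bounds plus 3 SD, cut at about 20% in these data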
ADAM17 inh: ADAM17 inhibitors, primary screen, biochemical, QFRET; Disintegrin and metalloproteinase domain-containing protein 17 (Homo sapiens), P78536; recombinant ADAM17, EDANS/DABCYL FRET peptide cleavage; inhibition, % at 6.95 µM; hit rate 0.83% among 370,000;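 active means inhibition above the mean of compounds lying between control limits plus 3 SD, set per campaign, cut at about 8.5% in these data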
KLK7 zymogen act: proKLK7 zymogen activators, primary screen, biochemical, fluorescence intensity. AID 652039, 2013. hit rate 0.9% among 370,000. activation, % at 7 µM. purified proKLK7, EDANS-DABCYL substrate fluorescence; 100% is mature enzyme control, 0% vehicle. Kallikrein-7 (Homo sapiens), P49862;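 active means activation above the mean of all tested compounds plus 3 SD, computed per campaign excluding outliers beyond control limits, cut at about 13% in these data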
Target sequence (P49862 whole entry, looked up): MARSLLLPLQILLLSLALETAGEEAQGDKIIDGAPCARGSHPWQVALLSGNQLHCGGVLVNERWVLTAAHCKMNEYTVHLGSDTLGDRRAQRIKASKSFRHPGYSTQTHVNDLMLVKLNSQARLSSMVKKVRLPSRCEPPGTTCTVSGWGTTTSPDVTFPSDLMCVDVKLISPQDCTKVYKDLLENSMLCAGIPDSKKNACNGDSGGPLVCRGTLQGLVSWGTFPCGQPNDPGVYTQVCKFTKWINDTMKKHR
sPLA2-III inh: human group III sPLA2 inhibitors, primary screen, biochemical, QFRET, BODIPY PC-A2 liposome substrate | Group 3 secretory phospholipase A2 (Homo sapiens), Q9NZ20 | hit rate 0.56% among 370,000 | QFRET BODIPY PC-A2 liposome hydrolysis, fluorescence | AID 743126, 2013 | inhibition, % at 12.2 µM;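 active means inhibition above mean plus 3 SD of compounds lying within the high and low control bounds, cut at about 19% in these data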
CendR NRP1 mod: modulators of CendR peptide binding to NRP-1, primary screen, biochemical, fluorescence polarization, uHTS; Neuropilin-1 (Homo sapiens), O14786; FAM-RPARPAR peptide binding to NRP-1; inhibition, % at 25 µM; hit rate 0.85% among 360,000; AID 602438, 2012;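 active means inhibition or corrected inhibition above about 18%, plus a signal ratio from 0.5 to 1.5, limit read from the data, passing the limit was not always enough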
KLK7 act conf: proKLK7 zymogen activators, confirmation, biochemical, fluorescence intensity, triplicate; shares compounds with KLK7 zymogen act; hit rate 68% among 3,200; purified proKLK7, EDANS-DABCYL substrate fluorescence; scaled: vehicle 0, mature enzyme 100; AID 686949, 2013; activation, % at 7 µM;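 active means activation, as change over the incubation, above the mean of all tested compounds plus 3 SD, cut at about 13% in these data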
EDANS interfere: EDANS-DABCYL substrate optical interference, artefact control for kallikrein-7 zymogen activator project, biochemical, fluorescence intensity, high throughput; shares compounds with KLK7 zymogen act; no enzyme, 4 h; solvent 0%, active enzyme control 100%; activation, % at 7 µM; hit rate 80% among 3,200; AID 686952, 2013;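 active means activation above the all-compound mean plus 3 SD, ignoring values outside control-based bounds, cut at about 4.8% in these data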;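 further: value is the 4 h activation minus the activation read at time zero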
EDANS interf: optically interferes with EDANS-DABCYL fluorescence, kallikrein-7 activator counter-screen. EDANS-DABCYL peptide fluorescence interference, no enzyme. AID 720493. shares compounds with KLK7 zymogen act. EC50, µM. hit rate 20% among 250;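 active means compounds that raise the fluorescence signal in this interference counterscreen, with EC50 at or below 10 µM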;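 further: intact quenched peptide substrate alone read at 355 nm excitation and 520 nm emission; signal is fluorescence gain from T0 to T4 after four hours at room temperature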
Each line names hits and unclear results; the compound was inactive in the other large screens (follow-up assays come after a bar, where shown). Only some compounds are listed: those with a hit (about 3.4% of all), similar ones and a draw of the others.

C=CCN(CC#Cc1ccccc1)Cc1ccc(OC)cc1OC	none (no result: CendR NRP1 mod)
COc1ccccc1Oc1c(C)oc2cc(OC(=O)c3ccco3)ccc2c1=O	KLK7 zymogen act 131.3 | KLK7 act conf 784.8 | EDANS interfere 792.1
Cc1ccc(NC(=O)CCS(=O)(=O)c2ccccc2)cc1C	none (no result: CendR NRP1 mod)
COC[C@@H]1CCCN1c1ccc2c(c1)O[C@H]1CCN(C1)S2(=O)=O	none (no result: CendR NRP1 mod)
COC(=O)C1=C(C)N(Cc2cccc(C(F)(F)F)c2)C(=NCc2ccccc2C(F)(F)F)NC1c1cccc(C(F)(F)F)c1 (stereo not given)	none (no result: CendR NRP1 mod)
O=C(NCCCN1CCOCC1)c1cc(-c2ccc(F)cc2)nc2ccccc12	none
COc1ccc(CSc2nnc(SCC(=O)Nc3ccc4c(c3)OCO4)s2)cc1	none (no result: CendR NRP1 mod)
COc1cc(C(=O)Nc2cccc3cccnc23)cc(OC)c1OC	none
CC(C)(C)OC(=O)NCCCCCNC(=O)c1nc[nH]c1C(=O)NCCCCCNC(=O)OC(C)(C)C	none
Cc1cc(NCCOCCO)n2c(nc3ccccc32)c1C#N	KLK7 zymogen act 48 | KLK7 act conf 85 | EDANS interfere 92
Cc1cc(=O)oc2cc(N3C(=O)CC(Cc4ccccc4)C3=O)ccc12 (stereo not given)	KLK7 zymogen act 19 | KLK7 act conf 25 | EDANS interfere 23
N=C1/C(=C\c2coc3ccccc3c2=O)C(=O)N=C2SC=CN12	KLK7 zymogen act 23 | KLK7 act conf 33 | EDANS interfere 32
Cc1cccc(-n2c(=O)c(C#N)cc3c(=O)n4ccccc4nc32)c1	KLK7 zymogen act 16 | KLK7 act conf 51 | EDANS interfere 72
Cn1c(N)nc2nc(CCc3ccccc3)c(=O)[nH]c2c1=O	KLK7 zymogen act 13 | KLK7 act conf 34 | EDANS interfere 30
S=C(Nc1ccccc1Br)OCCN1CCCC12CCC(c1ccccc1)CC2 (stereo not given)	none (no result: KLK7 zymogen act, CendR NRP1 mod)
CC(C)N(C(=O)[C@H]1C[C@H](CC(=O)NCCCN(C)C)C(=O)N2CCc3c([nH]c4cc(-c5ccco5)ccc34)[C@]12C)C(C)C	KLK7 zymogen act 103 | KLK7 act conf 73 | EDANS interfere 88
Nc1ccc(-c2nc3ccc(N)cc3s2)cc1	KLK7 zymogen act 61.0 | KLK7 act conf 67.5 | EDANS interfere 70.3
COc1ccc(CN2C[C@H](COCc3ccccc3)Oc3cccc(F)c3S2(=O)=O)cc1	none (no result: CendR NRP1 mod)
CCCCc1cc(=O)oc2cc(OCC(=O)N(CC)CC)c(Cl)cc12	none
COC(=O)c1c(C)nc2nonc2c1N	KLK7 zymogen act 14 | KLK7 act conf 47 | EDANS interfere 49
O=c1[nH]c(-[n+]2ccccc2)c(/C=N/NC([S-])=Nc2ccccc2)s1	none
CCCC[C@H](C(=O)N(C)c1ccccc1)[C@@H](O)c1ccc(C(C)=O)cc1	none (no result: CendR NRP1 mod)
CCOc1ccc(-c2cc(C(=O)NCCCN3CCOCC3)c3ccccc3n2)cc1	KLK7 zymogen act 18.4 | KLK7 act conf inactive | EDANS interfere 9.6
COc1ccc(-c2ccc(C3C(C#N)=C(N)Oc4n[nH]c(C)c43)o2)cc1 (stereo not given)	KLK7 zymogen act 14 | KLK7 act conf inactive | EDANS interfere 9.0
Cc1cccc(C2Nc3ccccc3C(=O)N2CCc2ccccc2)n1 (stereo not given)	KLK7 zymogen act 20.9 | KLK7 act conf inactive | EDANS interfere 10.6
CCN(CC)C(=O)[C@H]1C[C@H](CC(=O)NCc2ccc(OC)c(OC)c2)C(=O)N2CCc3c([nH]c4cc(-c5ccco5)ccc34)[C@]12C	KLK7 zymogen act 141 | KLK7 act conf 68 | EDANS interfere 76
CCC(=O)c1ccc(OCC(=O)NC2CCCC2)cc1	none
Cc1ccccc1NC(=O)c1cc(-c2ccco2)nc2ccccc12	none
CCOc1c2ccc(C(=O)NCc3ccco3)cc2nn1CC	KLK7 zymogen act 22 | KLK7 act conf 19 | EDANS interfere 20
COCCNc1cc(C)c(C#N)c2nc3ccccc3n12	KLK7 zymogen act 37 | KLK7 act conf 34 | EDANS interfere 46
COc1ccc2c(c1)C1NC(=S)NC(C)(O2)C1C(=O)Nc1ccc(C)cc1C (stereo not given)	none
O=c1oc2cc(O)ccc2cc1-c1ccccc1	KLK7 zymogen act 72 | KLK7 act conf 66 | EDANS interfere 77
Cc1cccc(NC(=S)NNC(=O)c2csc3c2CCCC3)c1	none
C(=C\c1ccccc1)/CSc1nnc(COc2ccccc2)n1Cc1ccco1	none (no result: CendR NRP1 mod)
O=C(COC(=O)c1ccccc1NCCO)NCc1cccs1	KLK7 zymogen act 18 | KLK7 act conf 19 | EDANS interfere 21
C/C(=N\NC(=O)c1cc(-c2ccc(C)s2)nc2ccccc12)c1cccnc1	KLK7 zymogen act 66 | KLK7 act conf inactive | EDANS interfere inactive
C[C@H]1[C@H](NCc2cccnc2)CC[C@@]23CCCN2C(=O)CCC[C@@H]13	none (no result: KLK7 zymogen act, CendR NRP1 mod)
COCC(=O)/C=C1\Sc2ccccc2N1C	none
CC1CC(C)CN(C(=O)c2cc3c(=O)n4ccccc4nc3s2)C1 (stereo not given)	KLK7 zymogen act 14 | KLK7 act conf 14 | EDANS interfere 12 | EDANS interf inactive
CCOc1ccc(-n2c(SCC(=O)Nc3cc(C)c(NC(=O)c4ccccc4)cc3OC)nnc2-c2ccncc2)cc1	none (no result: CendR NRP1 mod)
COC(=O)c1cc(C)oc1C	none (no result: CendR NRP1 mod)
Cc1c(O)c(CN(C)C)cc2c1oc(=O)c1ccccc12	none
Cc1ccc(-c2cc(C(=O)NCc3ccco3)c3ccccc3n2)s1	KLK7 zymogen act 16 | KLK7 act conf 22 | EDANS interfere 65
Nn1c(SCC(=O)Nc2nccs2)nnc1-c1cc(-c2ccccc2)n[nH]1	none (no result: CendR NRP1 mod)
